Measurements: PubChem BioAssay (NCI)
Compounds without any hit were thinned out: in the full panel of roughly 83,000, 20% have a hit.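 In brief: 96-well plates, 48 h treatment, single concentration, percent growth endpoint.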 Unmarked numbers belong to inactive results. Activity calls are given as the source filed them. How the source made its calls: active means growth percent below 10; inactive means the rest.

Assays:
Experiment in all cases: NCI-60 one-dose screen, 48 h (100 = growth as untreated, 0 = no growth, -100 = all killed)
Conditions in all cases: 10 µM unless noted
NCI-H23 lung = system: NCI-H23 lung
NCI-H226 lung = system: NCI-H226 lung
NCI-H322M lung = system: NCI-H322M lung
HOP-62 NSCLC = system: HOP-62 NSCLC
NCI-H460 lung = system: NCI-H460 lung
HOP-92 NSCLC = system: HOP-92 NSCLC
NCI-H522 lung = system: NCI-H522 lung
A549/ATCC NSCLC = system: A549/ATCC NSCLC
786-0 renal = system: 786-0 renal
COLO 205 colon = system: COLO 205 colon

SMILES	growth (NCI-H23 lung)	growth (NCI-H226 lung)	growth (NCI-H322M lung)	growth (HOP-62 NSCLC)	growth (NCI-H460 lung)	growth (HOP-92 NSCLC)	growth (NCI-H522 lung)	growth (A549/ATCC NSCLC)	growth (786-0 renal)	growth (COLO 205 colon)
COc1cc(-c2cc(-c3nc4cc(Cl)c(Cl)cc4[nH]3)[nH]n2)cc(OC)c1OC	75.3%	38%	92.3%	80.6%	69.7%	61.2%	45.8%	69.5%	87.4%	46.8%
CC(=O)c1c(C)[nH]c(-c2nc3ccc(N4CCN(C)CC4)cc3[nH]2)c1-c1ccc2c(c1)OCCO2	50.1%	47.9%	45.8%	33.7%	62.7%	39%	48.7%	44%	40.9%	12.7%
O=S(=O)(NCCNc1cc(-c2cn(-c3ccccc3)nc2-c2cccc(O)c2)ccn1)c1ccc(C(F)(F)F)cc1	41.8%	57.8%	75.3%	-60% (active)	42.3%	38.4%	55.7%	41.6%	35.8%	-21.4% (active)
C[N+](C)(CCCCCC[N+](C)(C)C1c2ccccc2-c2ccccc21)C1c2ccccc2-c2ccccc21	103%	108%	131%	113%	109%	117%	80.9%	102%	112%	106%
O=C1Nc2ccccc2/C1=C/c1cn(CCCn2c3ccccc3c(=O)c3ccccc32)c2ccccc12	79.2%	81.3%	86.8%	80.3%	96.3%	83.4%	77.5%	96.5%	82.9%	88.6%
C#Cc1cccc(NC(=O)C2CCCN(C(=O)CCl)C2)c1 (stereo not given)	-27% [8.25 µM] (active)	1.82% [8.25 µM] (active)	111% [8.25 µM]	87.8% [8.25 µM]	97.5% [8.25 µM]	98.3% [8.25 µM]	-53.6% [8.25 µM] (active)	86.1% [8.25 µM]	89.5% [8.25 µM]	27.2% [8.25 µM]
NC1(N)C=CC2=C(C=C1)C1(N)C3=C(C=CC(N)(N)C=C3)N2C2(N)C3=C(C=CC(N)(N)C=C3)N1C1=C2C=CC(N)(N)C=C1	79.5%	97.7%	99.8%	89.8%	94.6%	70.3%	28.4%	88.8%	84.3%	104%
COc1cnc2c(c1)C(=O)c1c-2n(CCCNC(C)C)c(=O)c2cc([N+](=O)[O-])ccc12	-67.8% (active)	-58.8% (active)	-31.6% (active)	-53.2% (active)	-74.1% (active)	-80.1% (active)	-56.6% (active)	-65.5% (active)	-88.2% (active)	-74.3% (active)
CC1(n2nnnc2N2CCCN(c3ncccc3N)CC2)CCC1	103%	90.4%	94.2%	99%	99.5%	95.7%	100%	107%	104%	111%
O=S(=O)(NCCNc1cc(-c2cn(-c3ccccc3)nc2-c2cccc(O)c2)ccn1)c1ccc(Cl)cc1	36.6%	45.9%	56.8%	51.4%	26.3%	33.8%	32.3%	31.1%	12%	-48% (active)
CN(C)c1ccc(-c2ccc(-c3ccc(C(=N)N)c(F)c3)s2)cc1	-67.1% (active)	-60.1% (active)	0.0772% (active)	-75.2% (active)	-77.5% (active)	-79.4% (active)	-61.4% (active)	-83.2% (active)	-93.7% (active)	-74.7% (active)
Cc1ccc2oc(=O)cc(-c3sc(N4CCCCC4)nc3-c3ccccc3)c2c1	90.9%	90.4%	81.8%	89.7%	91.1%	92.1%	89%	99.6%	99.8%	97.3%
CN1CCN(c2nc(-c3csc(-c4cccs4)n3)cc3ccccc23)CC1	79.1%	94.5%	81%	68.3%	-25.6% (active)	23%	70.7%	47.9%	48.1%	-51.1% (active)
COc1cccc(-c2nn(-c3ccccc3)cc2-c2ccnc(NCCCNS(=O)(=O)c3ccc(Br)cc3)c2)c1	52.9%	51.9%	74.4%	81%	44.3%	34.6%	54.4%	47.7%	46.4%	20.8%
CC1(C)CC[C@]2(C(=O)Nc3ccccn3)CC[C@]3(C)C(=CC[C@@H]4[C@@]5(C)C/C(=C/c6ccncc6)C(=O)C(C)(C)[C@@H]5CC[C@]43C)[C@@H]2C1	34.4%	28.1%	62.6%	70.9%	6.3% (active)	43.4%	40.1%	26.6%	44.2%	2.97% (active)
Cc1ccc(-c2nc([P+](c3ccccc3)(c3ccccc3)c3ccccc3)c(N3C[C@H]4C[C@H](C3)c3cccc(=O)n3C4)o2)cc1	82.3%	108%	94.3%	90.4%	105%	62.6%	74.3%	99.1%	97.1%	48.9%
COc1ccc(-c2nc3ncccn3c2-c2nc3ccc(Br)cc3[nH]2)cc1	98.4%	93.5%	94.3%	99.3%	90.1%	77.1%	69.7%	84.9%	98.1%	104%
Cn1cc(-c2nc(-c3c[nH]c4ncccc34)cs2)c2cc(Cl)ccc21	69.5%	81.8%	47.8%	86%	47%	40.4%	52.2%	43%	46.2%	80.2%
O=C1CCCC=CC[C@H]2C=C(Cl)C(=O)C2=CC[C@H](CCCCC(F)(F)F)OC(=O)CCCC=CC[C@H]2C=C(Cl)C(=O)C2=CC[C@H](CCCCC(F)(F)F)OC(=O)CCCC=CC[C@H]2C=C(Cl)C(=O)C2=CC[C@H](CCCCC(F)(F)F)O1	65.2% [6.25 µM]	113% [6.25 µM]	99.1% [6.25 µM]	85.9% [6.25 µM]	89.6% [6.25 µM]	126% [6.25 µM]	34.4% [6.25 µM]	93.7% [6.25 µM]	108% [6.25 µM]	80% [6.25 µM]
COc1cnc2c(c1)C(=O)c1c-2n(CCCNC2=NCCS2)c(=O)c2cc([N+](=O)[O-])ccc12	-47.1% (active)	8.43% (active)	-19.6% (active)	-59.6% (active)	-81.9% (active)	24.9%	22.8%	-77.2% (active)	-93% (active)	-67.1% (active)
COc1cccc(-c2nn(-c3ccccc3)cc2-c2ccnc(NCCCNS(=O)(=O)c3ccc(Cl)cc3)c2)c1	46.9%	40.3%	66.8%	81.8%	40.9%	25.1%	41.7%	39.9%	37.4%	15.1%
O=C1C=C(C(O)c2ccc(O)cc2)C(=O)c2ccccc21 (stereo not given)	89.2%	112%	95.2%	116%	107%	-2.83% (active)	92.8%	104%	106%	100%
COC(=O)[C@]12CC[C@@H](C)[C@H](C)[C@@H]1C1=CC[C@@H]3[C@@]4(C)C[C@@H](O)OC[C@](C)(C=O)C4C(=O)C[C@@]3(C)[C@]1(C)CC2 (stereo not given in full)	5.09% (active)	-21.5% (active)	27.6%	13%	-13% (active)	-28.6% (active)	-41.9% (active)	7.39% (active)	2.91% (active)	-94.4% (active)
N#CC1=C(N)Oc2c(sc3c(F)cccc23)C1c1ccc(Cl)cc1 (stereo not given)	43.7%	74.9%	55.1%	28.8%	13.1%	36.9%	6.14% (active)	38%	21.1%	38.4%
